Most compounds without a hit are left out; they make up all but 1.7% or so of the library.
FGF22 binding-1: binders of recombinant human FGF22 by thermal shift; activity (Tm shift, normalised), % at 9.99 µM; SYPRO orange fluorescence; percent of sucrose octasulfate shift, DMSO zero; Q9HCT0; AID 651658; actives 1.5% (n = 340,000);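 active means mean Tm shift, scaled 0 neutral to 100 positive control, at about 1.3% or above, every replicate too, limit read from the data; inconclusive means no clear call, values can overlap the other calls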
Target sequence (Q9HCT0 whole entry, looked up): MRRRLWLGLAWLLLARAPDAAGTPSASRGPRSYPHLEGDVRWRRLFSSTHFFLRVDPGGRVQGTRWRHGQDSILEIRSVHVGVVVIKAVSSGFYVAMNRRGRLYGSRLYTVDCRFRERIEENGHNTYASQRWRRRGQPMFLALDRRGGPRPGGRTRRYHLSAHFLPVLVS
F508del corr: CFTR F508del correction in bronchial cells; CFBE cells, YFP halide quenching; stimulated with forskolin plus potentiator P3; % fluorescence drop versus neutral controls; activity (quench increase), % at 7.58 µM; actives 0.36% (n = 350,000);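 active means mean added fluorescence quench of at least 8% versus neutral control, with both replicates also reaching 8%; inconclusive means only one of the mean or replicate conditions met; inactive means mean below 8% and not both replicates reaching 8%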;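 further: cells transiently co-express mutant CFTR-F508del with the halide-sensitive YFP; corrector assay measuring rescue of mutant channel to the surface after 24 h compound exposure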
Vif inh: inhibitors of HIV Vif; HEK293T cells, Vif self-association by quenched fluorescence, imaging, 24 h; inhibition, % at 7.49 µM; actives 0.35% (n = 340,000); AID 602346; in the data active means inhibition above about 50%, passing the limit was not always enough; inconclusive means no clear call, values can overlap the other calls; inactive means below about 31%
FGF22 binding-2: binders of human FGF22 by thermal shift; actives 2% (n = 1,000); AID 720646; recombinant FGF22 thermal shift, SYPRO orange fluorescence; thermal shift activity, °C (ΔTm) at 38 µM; shares compounds with FGF22 binding-1;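 active means fitted rise in melting shift crosses a set limit at or below the top valid dose tested; inconclusive means flat fit at mid-level activity, or a poor quality fit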
FGF22 TSA DP: binders of human FGF22 by thermal shift; shares compounds with FGF22 binding-1; Thermal shift assay, SYPRO orange, melting temperature shift; Tm shift (activity), % at 38 µM; 50 tested, under 10 active; AID 743017;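 active means compounds whose fitted dose curve of melting temperature shift rises past a set threshold within the tested doses; inconclusive means flat curve at moderate activity, or poor curve fit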
SYPRO no-protein: counter-screen for FGF22 binders: compound-only thermal shift, no protein; AC50, µM (titrated, usually from 38 µM); shares compounds with FGF22 binding-1; actives 2% (n = 1,000); compound-only SYPRO orange thermal shift counter-screen;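 active means rising signal whose fitted curve reaches the 0.54 level within the top valid dose, showing a melting point, actives reach about 13 µM in these data; inactive means the rest, including activity in the opposite direction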; further: value is where the raw curve crosses a fixed level and not half-maximal
Starred values were filed as active, the others as inactive; i = inactive; ? = inconclusive; . = no result shown; [ ] = another dose, or the depositor's remark.

SMILES	FGF22 binding-1	F508del corr	Vif inh	FGF22 binding-2	SYPRO no-protein	others
Nc1n[nH]c(=S)n1/N=C1/C(=O)Nc2ccccc21	1.8*	-1.0	.	0.05	i
COCC(=O)N(C)C[C@H]1Oc2cc(C#Cc3ccccc3)ccc2S(=O)(=O)N([C@H](C)CO)C[C@H]1C	6.2*	-0.5	.	0.1[42 µM]	i
Cc1ccc(NC(=O)c2sc3ncn(CC(=O)N4CCN(c5ccccn5)CC4)c(=O)c3c2C)cc1F	1.4*	-4.6	?	0.091	i
COc1cccc(S(=O)(=O)N2C[C@@H]3N[C@H](C2)C3c2ccc(-c3ccccc3OC)cc2)c1 (some centres not stated)	.	-5.0	.	.	.
CCNC(=O)C[C@@H]1CC[C@H]2[C@H](COc3ccc(NC(=O)Nc4ccc(Cl)cc4)cc3C(=O)N2C)O1	1.2*	-6.1	.	-0.09	i	FGF22 TSA DP=0.1
CNC[C@H]1OCCCC[C@H](C)Oc2ccc(NC(=O)NC(C)C)cc2C(=O)N([C@H](C)CO)C[C@@H]1C	0.1	-2.8	.	.	.
C[C@H](CO)N1C[C@H](C)[C@H](CN(C)Cc2cncnc2)Oc2cc(C#CC3CCCC3)ccc2S1(=O)=O	0.0	6.2	.	.	.
COc1ccc2nc(C)cc(NCCN3CCOCC3)c2c1	0.0	0.4	7.2	.	.
Cc1ccc(-c2ccc(S(=O)(=O)N3CCN(C)CC3)cc2)cc1	.	.	7.1	.	.
COc1ccc(OC)c(NC(=O)NNC(=O)CCCOc2ccc(Cl)cc2C)c1	1.7*	-0.1	-3.1	0.028	i
O=C(C[C@H]1CC[C@@H]2[C@H](COC[C@H](O)CN2Cc2cc(F)ccc2F)O1)N1CCc2ccccc2C1	-0.1	-0.3	.	.	.
Cc1ccc(NC(=O)CSc2nc3ccccc3c(=O)n2CCCC(=O)NCCCN2CCOCC2)cc1C	-0.1	-2.3	14.9	.	.
CCC(=O)Nc1ccc2c(c1)C(=O)N(C)[C@H]1CC[C@H](CC(=O)NCc3ccccc3Cl)O[C@@H]1CO2	0.1	0.8	.	.	.
CCOCCCN(C(=O)CNC(=O)c1ccco1)C(C(=O)NC1CCCC1)c1cccc(OC)c1 (configuration not stated)	0.1	0.3	23.5	.	.
C[C@H]1CN([C@@H](C)CO)S(=O)(=O)c2ccc(C#Cc3ccncc3)cc2O[C@H]1CN(C)C(=O)Nc1ccc2c(c1)OCO2	1.4*	3.8	.	-0.237	i
O=C(NCc1ccco1)c1ccc(Br)c(S(=O)(=O)N2CCCCC2)c1	.	.	-5.6	.	.
CCOC(=O)C1CCC(CNCc2ccccc2C)CC1 (configuration not stated)	1.6*	3.5	-5.8	0.054	i
COc1ccccc1C#Cc1ccc([C@@H]2[C@H]3CN(CCC(F)(F)F)CCCCN3[C@H]2CO)cc1	-0.4	0.4	.	.	.
C/C(=N\NC(=O)c1ccc(F)cc1)c1ccc(N2CCOCC2)cc1	0.5	-1.3	3.4	.	.
CN1C2CCC1/C(=C\c1ccc(F)cc1)C(=O)/C2=C/c1ccc(F)cc1	.	.	-1.0	.	.
C[C@@H]1CN([C@H](C)CO)C(=O)c2cc(NC(=O)Nc3ccc4c(c3)OCO4)ccc2O[C@H]1CN(C)S(C)(=O)=O	0.0	-1.3	.	.	.
O=C(O/N=C1\CCCc2ccccc21)C1CC1	2.7*	1.2	2.5	0.067	i
COc1ccccc1-c1cn(CC[C@H]2CC[C@H](NC(=O)Cc3ccccn3)[C@@H](CO)O2)nn1	-0.3	3.6	.	.	.
O=C(NN=Cc1c(O)ccc2ccccc12)c1ccncc1	0.0	6.1	6.8	.	.
CC(=O)N1[C@H](CO)[C@H](c2ccccc2)[C@H]1CN(CC1CCC1)C(=O)CN(C)C	0.0	0.2	.	.	.
SMILES	FGF22 binding-1	F508del corr	Vif inh	FGF22 binding-2	SYPRO no-protein	others
CCC(=O)N1[C@@H]2CN(S(=O)(=O)c3ccc(F)cc3)c3ccccc3[C@@H]2[C@@H]1CO	0.0	-1.4	.	.	.
O=C(NCC1CCCCC1)c1cccnc1Cl	1.5*	1.6	3.0	0.226	i
COc1ccc(CN(C)C[C@@H]2Oc3ccc(NC(=O)NC(C)C)cc3C(=O)N([C@H](C)CO)C[C@@H]2C)cc1	73.0*	0.1	.	-0.025[42 µM]	i
O=C(C[C@@H]1CC[C@H]2[C@@H](COC[C@@H](O)CN2Cc2ccc(F)cc2)O1)NCCc1ccccc1	0.0	-0.8	.	.	.
COc1cc(OC)cc(C(=O)/C=C2\Sc3ccccc3N2C)c1	0.4	-1.7	-3.5	.	.
COc1ccc(NC(=O)Cc2ccccc2)cn1	0.1	-2.0	-1.7	.	.
O=C(NCC[C@@H]1CC[C@@H](NC(=O)C2CCOCC2)[C@H](CO)O1)Nc1ccc(Cl)cc1	1.4*	-1.9	.	0.147[42 µM]	i
Cc1noc(C)c1NC(=O)N(C)C[C@@H]1OCCCC[C@H](C)Oc2ccc(NC(=O)CCC(F)(F)F)cc2C(=O)N([C@H](C)CO)C[C@H]1C	-0.7	-2.0	.	.	.
COc1ccc(Nc2nc(-c3cccs3)cs2)c(OC)c1	.	.	1.5	.	.
CSc1nsc(SCC(=O)Nc2ccc(O)c(C(=O)O)c2)n1	0.0	1.4	-10.2	.	.
C/C=C/c1cnc2c(c1)C(=O)N([C@H](C)CO)C[C@H](C)[C@@H](CN(C)C(=O)c1ccc3c(c1)OCO3)O2	-0.1	-2.7	.	.	.
O=C(/C=C/c1ccccc1)Oc1cccc(C(=S)N2CCOCC2)c1	-0.1	-1.4	-8.0	.	.
C[C@@H]1CN([C@@H](C)CO)C(=O)c2cc(NS(=O)(=O)c3ccc(F)cc3)ccc2O[C@H]1CN(C)C(=O)NC1CCCCC1	-0.6	-0.2	.	.	.
O=C(Nc1ccccc1)N1C[C@H]2[C@@H](c3ccccc31)[C@@H](CO)N2C(=O)c1ccncc1	1.4*	-1.6	.	-0.096[42 µM]	i
OC[C@H]1[C@@H]2c3ccccc3NC[C@@H]2N1Cc1ccccc1Cl	1.4*	-3.6	.	0.227[42 µM]	i
CC(Sc1nc(N)cc(=O)[nH]1)C(=O)Nc1sc2c(c1C#N)CCCC2 (configuration not stated)	0.2	1.0	-20.4	.	.
O=C(O)Cc1cc(=O)[nH]n(-c2ccccc2)c1=O	0.0	-1.1	4.6	.	.
Cc1ccc(C(=O)Nc2nc(=O)n(C(=O)c3ccccc3C)s2)cc1	.	.	-5.2	.	.
CCOc1cccc(C(=O)Nc2ccc3[nH]ncc3c2)c1	1.6*	2.5	-5.1	-0.074	i	FGF22 TSA DP=-0.2
COc1cccc(NC(=O)CN(C)C(=O)c2ccc(NC3CC3)c([N+](=O)[O-])c2)c1	2.6*	-4.2	-0.6	0.124	i
CCCN(CCC)CCCNC(=O)C1c2cc(OC)c(OC)cc2C(=O)N(C)C1c1cccs1 (configuration not stated)	.	.	7.5	.	.
CCCNC(=O)Cn1c(=O)/c(=C\c2ccc(-c3cccc([N+](=O)[O-])c3)o2)s/c1=C\C(=O)C(C)(C)C	.	.	-4.4	.	.

High-throughput results from PubChem.
